EP2 antag: blocks the human prostaglandin E2 receptor EP2; 260,000 compounds, 0.52% hits; P43116; C6 glioma cells expressing human EP2, cAMP TR-FRET; cells stimulated with saturating PGE2; inhibition, % at 25 µM;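 active = percent inhibition above 40 after rounding to a whole number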;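 also: rat C6 glioma host cells with rolipram phosphodiesterase inhibitor present; the protocol text gives 20 µM as final concentration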
Cl transport mod: modulators of human KCC2 chloride dependent transport | KCC2 cells, thallium flux FluoZin-2 fluorescence | B-score of Tl+ flux slope (higher = more flux/activation; lower = inhibition) at 10 µM | 190,000 compounds, 2.2% hits;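 active = thallium flux slope and its plate-corrected score both differing from the plate sample mean at a set confidence after two filtering rounds, in either direction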;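 also: slope of fluorescence scaled to starting intensity during 10 to 20 s after thallium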
Target sequence (Q9H2X9 whole entry, looked up): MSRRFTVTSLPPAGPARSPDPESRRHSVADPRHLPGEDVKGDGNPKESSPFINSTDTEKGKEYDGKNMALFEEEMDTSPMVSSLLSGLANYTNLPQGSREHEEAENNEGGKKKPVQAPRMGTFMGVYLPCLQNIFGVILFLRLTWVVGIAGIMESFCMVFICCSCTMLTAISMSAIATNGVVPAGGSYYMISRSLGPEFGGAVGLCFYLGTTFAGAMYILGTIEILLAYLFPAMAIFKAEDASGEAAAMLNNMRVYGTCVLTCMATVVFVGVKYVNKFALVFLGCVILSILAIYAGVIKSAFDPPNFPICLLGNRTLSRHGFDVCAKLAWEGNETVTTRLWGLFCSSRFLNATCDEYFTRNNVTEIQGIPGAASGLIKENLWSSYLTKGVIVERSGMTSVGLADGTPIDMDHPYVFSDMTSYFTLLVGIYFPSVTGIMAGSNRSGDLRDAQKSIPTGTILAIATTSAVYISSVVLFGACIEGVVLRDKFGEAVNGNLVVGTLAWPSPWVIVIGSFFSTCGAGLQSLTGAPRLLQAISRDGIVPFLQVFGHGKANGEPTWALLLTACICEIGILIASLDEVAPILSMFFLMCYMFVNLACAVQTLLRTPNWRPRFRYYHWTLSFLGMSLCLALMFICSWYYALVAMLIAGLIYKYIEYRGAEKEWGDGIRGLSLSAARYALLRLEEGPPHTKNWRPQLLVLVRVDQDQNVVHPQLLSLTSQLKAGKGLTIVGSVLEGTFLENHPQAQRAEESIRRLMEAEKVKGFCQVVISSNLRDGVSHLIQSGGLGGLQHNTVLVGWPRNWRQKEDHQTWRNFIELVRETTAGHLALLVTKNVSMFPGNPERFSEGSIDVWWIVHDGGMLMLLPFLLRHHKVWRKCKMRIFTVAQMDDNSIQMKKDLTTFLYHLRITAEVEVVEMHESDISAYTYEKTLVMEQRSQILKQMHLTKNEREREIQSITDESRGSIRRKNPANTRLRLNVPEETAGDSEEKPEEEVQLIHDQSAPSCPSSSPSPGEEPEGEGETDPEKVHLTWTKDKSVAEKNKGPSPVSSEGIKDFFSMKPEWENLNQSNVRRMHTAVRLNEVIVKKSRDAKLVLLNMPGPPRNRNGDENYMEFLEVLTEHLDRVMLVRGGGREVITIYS
S1P3 antagonist: blocks the human S1P3 receptor; Q99500; CHO S1P3 NFAT-BLA reporter, FRET fluorescence, antagonist mode; inhibition, % at 4.98 µM; 170,000 compounds, 0.27% hits; AID 485;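 active = inhibition above the plate cutoff, the mean inhibition of test wells on that plate plus 3 SD, cut at about 28% in these data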;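 also: cells challenged with S1P at its EC80 of 0.8 µM; blue over green emission ratio from cleaved BLA substrate after 4 h stimulation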
EP2 mod: EP2 receptor (human) modulation. P43116. 260,000 compounds, 0.83% hits. induction, % at 25 µM. EP2-expressing cells, cAMP HTRF FRET, PGE2 co-stimulation;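 active = compounds whose cAMP rise, as percent of the full-agonist control response, exceeds 60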;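 also: rat C6 glioma line stably carrying human EP2 under a CMV promoter; the protocol text gives 20 µM as final concentration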
Large screens that a line does not name were inactive; ! = repeats disagree. Shown are actives, neighbours in structure and some others; about 3.1% of the full set was active somewhere.

COC(=O)c1sc(-c2ccc(C(C)(C)C)cc2)cc1NC(=O)c1ccccc1C(=O)O	none
CCOC(=O)c1c(-c2ccc(OCC)cc2)csc1NC(=O)CC	EP2 mod 67 (no result: Cl transport mod, S1P3 antagonist)
C=C(C)CSc1nc2c(c(=O)n(C)c(=O)n2C)n1Cc1ccccc1Cl	EP2 mod 74 (no result: Cl transport mod, S1P3 antagonist)
COc1cccc(NC(=S)N/N=C2/CCCCc3ccccc32)c1	Cl transport mod 24
O=C(c1ccc(Cl)cc1Cl)N1CCc2ccccc21	none (no result: Cl transport mod, S1P3 antagonist)
COc1cc(NS(=O)(=O)c2ccc(NC(=S)NC(=O)c3ccc(F)cc3)cc2)nc(OC)n1	EP2 antag 59 (no result: Cl transport mod, S1P3 antagonist)
CCNC(=S)N1CCN(C)CC1	none (no result: Cl transport mod, S1P3 antagonist)
CCOc1ccc2[nH]c(=O)c(CN(Cc3nnnn3C3CCCCC3)C3CCCC3)cc2c1	none (no result: Cl transport mod, S1P3 antagonist)
CCOC(=O)C1=C(C)NC(=O)N[C@@H]1c1coc2cc(C)cc(C)c2c1=O	EP2 antag 53 (no result: Cl transport mod, S1P3 antagonist)
Cc1cccc(/C=C/C(=O)c2cc(Br)ccc(=O)c2O)c1	Cl transport mod 11 (no result: S1P3 antagonist)
CCOc1ccccc1NC(=O)CSc1nc(-c2ccccc2)nc2ccccc12	EP2 mod 61 (no result: Cl transport mod, S1P3 antagonist)
S=c1[nH]c(-c2ccc(Cl)cc2)cs1	Cl transport mod 55
O=C(c1ccccc1F)N1C2CCC1CC(c1ccc(F)cc1)C2 (configuration not stated)	none (no result: Cl transport mod, S1P3 antagonist)
Cc1cccc(-c2nnc3n2N=C(c2ccccc2)CS3)c1	EP2 mod 63 (no result: S1P3 antagonist)
COc1ccc(C(=O)NNC(=S)NC(=O)/C=C/c2cccs2)cc1	Cl transport mod 13
COc1ccc2cc(C#N)c(SCC(=O)N3CCCC(C)C3)nc2c1 (configuration not stated)	none (no result: Cl transport mod, S1P3 antagonist)
CCN(CC)CCCN1C(=O)C(=O)/C(=C(\O)c2ccc(Cl)cc2)C1c1ccc(C)o1 (configuration not stated)	none (no result: Cl transport mod, S1P3 antagonist)
Cc1ccc(NC(=S)Nc2cccc(-c3n[nH]c(=S)o3)c2)cc1	EP2 antag 42
C/C(=N\Nc1ccc(F)cc1F)c1ccccc1O	none
CCN1CCCC1CN(Cc1cc2cc3c(cc2[nH]c1=O)OCCO3)C(=O)NC1CCCCC1 (configuration not stated)	none (no result: Cl transport mod, S1P3 antagonist)
N#C/C(=N\Nc1cccc(C(F)(F)F)c1)C(=O)c1csc(-c2cccnc2)n1	Cl transport mod -6.1
Cc1ccc(N2C(=S)N=C(Nc3ccccc3C)C23CCOC(C)(C)C3)cc1 (configuration not stated)	Cl transport mod 24.2 (no result: S1P3 antagonist)
O=c1c2cc(N3CCOCC3)ccc2[nH]c(=S)n1Cc1cccc(Cl)c1	none (no result: Cl transport mod, S1P3 antagonist)
COc1ccc(C(c2nnnn2Cc2ccco2)N2CCN(c3cc(C)ccc3C)CC2)cc1OC (configuration not stated)	none (no result: Cl transport mod, S1P3 antagonist)
Cn1c(=O)c2nc(NCc3ccccc3)cnc2n(C)c1=O	EP2 mod 65 (no result: EP2 antag)
C=CCn1c(-c2ccccc2)ccc(C#N)c1=O	EP2 mod 64.1 (no result: S1P3 antagonist)
Oc1[nH]c2ccccc2c1N=NC(=S)NCC1CCCO1 (configuration not stated)	Cl transport mod 4.2
COc1ccc(-c2c(C)nn3c(N4CCCC(O)C4)cc(C)nc23)cc1 (configuration not stated)	none (no result: EP2 antag, Cl transport mod, S1P3 antagonist)
Cc1cc2cc(C(c3nnnn3Cc3ccc(F)cc3)N3CCCC(C)C3)c(=O)[nH]c2cc1C (configuration not stated)	none (no result: Cl transport mod, S1P3 antagonist)
COC(=O)c1c(NC(=O)c2ccco2)sc(C(=O)Nc2cccc(Cl)c2)c1C	none (no result: Cl transport mod, S1P3 antagonist)
CO[C@@H]1/C=C\O[C@]2(C)Oc3c(C)c(O)c4c(O)c(c(CN(C)C)c(O)c4c3C2=O)NC(=O)C(C)=C/C=C\[C@@H](C)[C@@H](O)[C@H](C)[C@@H](O)[C@H](C)[C@H](OC(C)=O)[C@@H]1C	EP2 antag 52 (no result: Cl transport mod, S1P3 antagonist)
CCn1c(=S)[nH]c2cc(C(=O)OC)ccc2c1=O	Cl transport mod 9.2 (no result: S1P3 antagonist)
CC(C)NC(=O)C1CCN(C(=O)c2cc3sccc3n2Cc2ccc(F)cc2)CC1	none
CCC(C)Sc1nc2c(c(=O)n(C)c(=O)n2C)n1Cc1ccc(Cl)cc1 (configuration not stated)	EP2 mod 70 (no result: Cl transport mod, S1P3 antagonist)
Clc1ccccc1-c1nc(-c2ccncc2)no1	none
CC[n+]1c(/C=C/Nc2ccccc2)sc2ccccc21	none (no result: S1P3 antagonist)
CC(=O)c1ccc(Oc2cc(C)nc(NCc3ccccc3)n2)cc1	none (no result: S1P3 antagonist)
COc1cc(OC)cc(C(=O)N2CCC(O)(c3cccnc3)CC2)c1	none (no result: EP2 antag, Cl transport mod, S1P3 antagonist)
S=c1nc(-c2ccccc2)n(Cc2cccnc2)c2c1CCCC2	none
O=C(O)c1cccc(S(=O)(=O)Nc2ccccc2Cl)c1	none (no result: EP2 antag)
CC1CCN(CC(=O)Nc2ccccc2C(=O)c2ccccc2)CC1	EP2 mod 63.4
CC(C)n1c(-c2ccc(C(C)(C)C)cc2)n[nH]c1=S	Cl transport mod 37 (no result: S1P3 antagonist)
Cc1cc(NS(=O)(=O)c2ccc(NC(=S)NC(=O)c3ccc(F)cc3)cc2)no1	EP2 antag 46!
COc1ccc(-c2ccc(=O)n(C3CCN(C(=O)c4cccs4)CC3)n2)cc1F	none (no result: EP2 antag, Cl transport mod, S1P3 antagonist)
Cc1cc(OCC(=O)Nc2cccc(NC(=O)c3cccs3)c2)ccc1Cl	none (no result: Cl transport mod, S1P3 antagonist)
CC(C)(CN1CCOCC1)CN1C[C@@H]2CCCN2C[C@@H]1Cc1ccccc1	none (no result: Cl transport mod, S1P3 antagonist)
O=C(O)c1ccc(Oc2ccccc2)o1	EP2 mod 70 (no result: Cl transport mod)
CC(C)(C)C(=O)NC(=S)N1CCCC1	none
Cc1c(Cl)cccc1NC(=O)C[C@H]1Sc2ccccc2NC1=O	EP2 antag 60 (no result: Cl transport mod, S1P3 antagonist)
O=C(NC1CCCCC1)C(c1ccco1)N(Cc1cccs1)C(=O)Cn1nnc2ccccc21 (configuration not stated)	EP2 mod 60.9
C[C@H](NC(=O)c1ccc(Cl)c(Cl)c1)c1ccc(-c2ccccc2)cc1	EP2 antag 55.0 (no result: Cl transport mod, S1P3 antagonist)
COC(=O)C1C2C=CC3(CN(CCc4ccccc4)C(=O)C13)O2 (configuration not stated)	EP2 antag 51!
CC(=O)Nc1ccc(-n2cc(-c3ccccc3)[nH]c2=S)cc1	none
Cc1cc(C)c2c(=O)n(CC(=O)NC3CCCC3)sc2n1	EP2 antag 118
CCn1c(=O)oc2cc(S(=O)(=O)NC3(c4ccccc4F)CC3)ccc21	none (no result: Cl transport mod, S1P3 antagonist)
CCCC(c1nnnn1Cc1ccco1)N(Cc1ccco1)Cc1cc2cc(C)cc(C)c2[nH]c1=O (configuration not stated)	none (no result: Cl transport mod, S1P3 antagonist)
CCOC(=O)Cn1cc(CN2CCc3c(nc(N4CCCC4)[nH]c3=O)C2)c2ccccc21	none (no result: EP2 antag, Cl transport mod, S1P3 antagonist)
O=c1[nH]c2cc3c(cc2cc1CN(Cc1nnnn1Cc1ccco1)C1CCCCC1)OCCO3	none (no result: Cl transport mod, S1P3 antagonist)
CCN(CC)c1ncnc2scc(C3COc4ccccc4O3)c12 (configuration not stated)	EP2 mod 63.8 (no result: S1P3 antagonist)
CCn1ncc(Br)c1C(=O)Nc1sc2c(c1C(N)=O)CCC2	none (no result: Cl transport mod)
Cc1nn(-c2ccccc2)c(Cl)c1C(=O)N1CCN(c2ncnc3c2cnn3-c2ccccc2)CC1	EP2 antag 40.2
CCCSC1=N/C(=C/c2ccsc2)C(=O)N1c1ccccc1	EP2 mod 63
C[C@H]1CC[C@H]2C(=O)N3[C@H](c4ccccc4Br)[C@@H](C)CC[C@H]3C(=O)N2[C@@H]1c1ccccc1Br	Cl transport mod 4.4 (no result: EP2 antag)
COc1ccc(-c2cc3nc(-c4ccccc4)cc(N4CCC5(CC4)OCCO5)n3n2)cc1	S1P3 antagonist 54
Cc1ccn2cc(C(=O)N3CCC(Cc4ccccc4)CC3)nc2c1	none (no result: Cl transport mod, S1P3 antagonist)
